In PubChem BioAssay AID2073 (Sanford-Burnham Center for Chemical Genomics, 2009):
The whole screen tested about 290,000 compounds, of which about 570 (0.2%) were called active. Not shown: some 1% with an inconclusive outcome. No stated cut-off is given here; in the data, active means inhibition mostly above about 51% (no sharp cut-off); inconclusive means no clear call, values can overlap the other calls; inactive means mostly below about 53%. Shown is part of a subset that was picked to be rich in actives.

Molecular target: Voltage-dependent N-type calcium channel subunit alpha-1B (Homo sapiens) (UniProt Q00975)
Assay: inhibitors of Mint1-CaV2.2 protein interaction, biochemical, HTRF (AID 2073)
Details: at 20 µM, stronger effect = higher value

Sequence of Voltage-dependent N-type calcium channel subunit alpha-1B (Homo sapiens) (Q00975 whole entry, looked up): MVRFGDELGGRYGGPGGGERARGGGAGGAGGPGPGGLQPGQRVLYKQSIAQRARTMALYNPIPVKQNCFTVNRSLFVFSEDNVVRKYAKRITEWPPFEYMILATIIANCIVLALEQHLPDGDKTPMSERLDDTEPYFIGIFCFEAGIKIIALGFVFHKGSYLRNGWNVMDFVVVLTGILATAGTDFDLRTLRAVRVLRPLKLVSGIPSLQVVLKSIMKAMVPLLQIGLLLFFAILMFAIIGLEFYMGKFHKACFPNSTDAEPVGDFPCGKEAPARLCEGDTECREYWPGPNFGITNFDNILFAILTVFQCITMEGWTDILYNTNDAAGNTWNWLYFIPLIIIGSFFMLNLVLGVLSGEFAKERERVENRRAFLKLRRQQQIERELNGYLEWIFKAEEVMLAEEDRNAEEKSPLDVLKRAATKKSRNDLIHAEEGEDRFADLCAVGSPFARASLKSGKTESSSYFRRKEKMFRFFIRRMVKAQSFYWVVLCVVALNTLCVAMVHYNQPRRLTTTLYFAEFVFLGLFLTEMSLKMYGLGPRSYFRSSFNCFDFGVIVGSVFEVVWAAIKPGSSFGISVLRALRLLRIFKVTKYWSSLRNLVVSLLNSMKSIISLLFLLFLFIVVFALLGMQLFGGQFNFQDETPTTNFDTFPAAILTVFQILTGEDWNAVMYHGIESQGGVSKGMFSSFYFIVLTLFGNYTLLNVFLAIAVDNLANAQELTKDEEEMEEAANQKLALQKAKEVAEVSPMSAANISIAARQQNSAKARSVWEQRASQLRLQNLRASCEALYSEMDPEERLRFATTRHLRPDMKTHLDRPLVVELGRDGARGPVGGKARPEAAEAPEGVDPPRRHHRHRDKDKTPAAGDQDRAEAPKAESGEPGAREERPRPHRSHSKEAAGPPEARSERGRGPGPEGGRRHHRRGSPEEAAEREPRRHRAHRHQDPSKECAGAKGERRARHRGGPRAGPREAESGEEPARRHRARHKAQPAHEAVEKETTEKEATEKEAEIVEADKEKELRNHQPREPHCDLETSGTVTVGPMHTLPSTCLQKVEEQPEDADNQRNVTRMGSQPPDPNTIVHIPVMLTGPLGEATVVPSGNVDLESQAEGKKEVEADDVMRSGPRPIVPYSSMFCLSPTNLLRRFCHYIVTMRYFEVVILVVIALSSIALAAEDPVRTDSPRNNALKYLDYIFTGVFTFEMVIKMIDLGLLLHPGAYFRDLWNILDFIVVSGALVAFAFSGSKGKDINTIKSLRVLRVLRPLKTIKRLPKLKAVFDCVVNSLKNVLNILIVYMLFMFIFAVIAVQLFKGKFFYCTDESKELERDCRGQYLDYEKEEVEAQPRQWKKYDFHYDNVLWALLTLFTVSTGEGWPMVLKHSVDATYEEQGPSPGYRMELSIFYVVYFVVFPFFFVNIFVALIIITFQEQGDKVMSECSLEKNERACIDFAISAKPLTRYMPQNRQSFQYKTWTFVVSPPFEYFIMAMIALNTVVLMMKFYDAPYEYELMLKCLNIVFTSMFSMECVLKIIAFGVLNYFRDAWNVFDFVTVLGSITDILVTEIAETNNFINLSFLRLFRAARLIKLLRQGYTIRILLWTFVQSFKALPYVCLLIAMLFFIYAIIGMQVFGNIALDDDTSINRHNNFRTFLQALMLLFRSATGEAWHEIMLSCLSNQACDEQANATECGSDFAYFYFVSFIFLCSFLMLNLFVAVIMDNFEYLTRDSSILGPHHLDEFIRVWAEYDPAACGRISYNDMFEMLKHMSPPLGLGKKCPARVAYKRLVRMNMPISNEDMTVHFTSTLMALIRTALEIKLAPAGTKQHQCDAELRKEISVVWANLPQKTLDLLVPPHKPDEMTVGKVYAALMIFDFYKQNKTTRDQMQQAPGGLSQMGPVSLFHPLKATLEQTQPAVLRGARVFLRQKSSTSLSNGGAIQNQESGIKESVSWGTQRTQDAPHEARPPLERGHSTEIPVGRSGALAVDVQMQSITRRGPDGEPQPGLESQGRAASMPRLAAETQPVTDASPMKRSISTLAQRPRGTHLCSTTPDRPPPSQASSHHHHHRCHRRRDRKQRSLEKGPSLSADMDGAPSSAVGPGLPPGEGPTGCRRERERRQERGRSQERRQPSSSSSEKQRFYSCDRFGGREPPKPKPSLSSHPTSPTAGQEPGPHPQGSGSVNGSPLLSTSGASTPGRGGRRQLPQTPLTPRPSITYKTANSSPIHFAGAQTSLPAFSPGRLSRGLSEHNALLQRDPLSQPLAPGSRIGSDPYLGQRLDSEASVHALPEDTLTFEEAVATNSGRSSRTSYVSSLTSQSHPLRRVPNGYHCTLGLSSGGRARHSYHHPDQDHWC

Row | SMILES | inhibition | inhibition (measured here: average of repeat tests) [%]
1 | CCn1c(SCC(=O)Nc2cc(C)on2)nnc1-c1ccc(S(=O)(=O)N2CCCC2)cc1 | 0.3% (inactive) | 
2 | CCCCOC(=O)Nc1nnc(CC)s1 | 3.8% (inactive) | 
3 | CN(C)C=Nc1c(Br)cc(Br)c2nonc12 | 19.7% (inactive) | 
4 | Cc1nc2cc(F)ccc2n1C1CCN(S(=O)(=O)c2ccccc2)CC1 | 5.6% (inactive) | 
5 | Cc1ccc(S(=O)(=O)c2cnc3cc(C)nn3c2N)cc1 | 9.4% (inactive) | 
6 | COc1ccc(CCc2nnc(CCC(=O)NCc3ccc4ncccc4c3)o2)cc1 | -2.5% (inactive) | 
7 | CCNc1ccc(Br)cc(C(=O)/C=C/c2ccc(Cl)cc2Cl)c1=O | 23.6% (inactive) | 
8 | CC(=O)c1cccc(NC(=O)NNC(=O)c2ccc(-c3ccccc3)cc2)c1 | 22.1% (inactive) | 
9 | Cn1nc(C(F)(F)F)c(-c2ccc(Br)cc2)c1NC(=O)c1nccnc1C(=O)O | 0.4% (inactive) | 
10 | Cc1ccc(N=C2NC(=O)/C(=C/C=C/c3ccco3)S2)cc1C | 76% (active) | 
11 | NC(=O)c1sc(=S)n2c1[nH]c(=O)c1sccc12 | 51.8% (active) | 
12 | Nc1nc(-c2ccc([N+](=O)[O-])cc2)cs1 | 35.7% (inactive) | 
13 | CC(C(=O)O)N1C(=O)/C(=C/C=C/c2ccco2)SC1=S (stereo not drawn) | 77.7% (active) | 
14 | O=[N+]([O-])c1ccc(Cl)c2c1C1C=CCC1C(c1ccccn1)N2 (stereo not drawn) | 79.5% (active) | 
15 | Cc1cccc(C)c1NCc1n[nH]c(=S)n1-c1ccccc1 | -8.3% (inactive) | 
16 | Cc1ccc(NC(=O)Cn2nnc(C(=O)NCc3ccc4c(c3)OCO4)c2N)cc1 | 9.7% (inactive) | 
17 | CCCCc1[nH]nc2c1C1(C(=O)N(CC)c3ccccc31)C(C#N)=C(N)O2 (stereo not drawn) | -5.8% (inactive) | 
18 | CCOc1cccc2sc(Nc3nc4ccc(NC(C)=O)cc4s3)nc12 | 28.4% (inactive) | 
19 | CCCCNC(=O)[C@H](CSCc1ccccc1)N1Cc2ccccc2C1=O | 0.1% (inactive) | 
20 | CCOC(=O)c1c(O)cc(C)cc1Nc1ccccc1 | 14.3% (inactive) | 
21 | COC(=O)c1sc2ccccc2c1NC(=O)c1ccc(S(=O)(=O)N2CCCCC2C)cc1 (stereo not drawn) | -0.4% (inactive) | 
22 | Cn1c(=O)c2c(n3cnnc13)-c1ccccc1CC21CCCC1 | 3.5% (inactive) | 
23 | COc1ccc2cc(C(c3nnnn3C(C)(C)C)N3CCc4ccccc4C3)c(=O)[nH]c2c1 (stereo not drawn) | 33% (inactive) | 

Row | SMILES | inhibition | inhibition (measured here: average of repeat tests) [%]
24 | COc1cccc2c1C(=O)C=C(C)C2=O | -19.2% (inactive) | 
25 | O=S(=O)(/N=C(/Nc1ccccc1)c1ccccc1O)c1ccccc1 | -7.3% (inactive) | 
26 | Oc1c(/C=C/C=C/C=Nc2ccccc2)sc(=S)n1Cc1ccccc1 | 50.6% (active) | 
27 | COc1cc(/C=C/c2ccc3cccc(O)c3n2)ccc1O | 21.1% (inactive) | 
28 | Cc1ccc(-n2cccc2/C=C2/C(=N)N3C(=NC2=O)SN=C3S(C)(=O)=O)cc1Cl | 29.3% (inactive) | 
29 | O=C(N/N=C/c1ccoc1)c1cc(O)cc(O)c1 | 18.3% (inactive) | 
30 | COc1ccc(N2CC(C(=O)N/N=C/c3c[nH]c4ccccc34)CC2=O)cc1 (stereo not drawn) | 17.8% (inactive) | 
31 | O=[N+]([O-])c1ccccc1-c1ccc(/C=N/n2cnnc2)o1 | -7.6% (inactive) | 
32 | CCOc1ccc2nc(NS(=O)(=O)c3ccc(NC(C)=O)cc3)sc2c1 | -0.1% (inactive) | 
33 | O=C(CN1C(=O)C2CCCCC2C1=O)N1CCN(c2ncccn2)CC1 (stereo not drawn) | 10.4% (inactive) | 
34 | COc1ccc2c(Cl)c(C(=O)N/N=C3\CCCC(=O)C3)sc2c1 | 50.9% (active) | 
35 | O=C(Nc1ccc2nc(-c3ccco3)c(-c3ccco3)nc2c1)N1CCN(c2ccccn2)CC1 | 84.9% (active) | 
36 | CCC(=O)N1CCc2cc(S(=O)(=O)CCC(=O)Nc3ccc(OC)c(OC)c3)ccc21 | 5.3% (inactive) | 
37 | Cc1nc(C)c(C(=O)Nc2ncc([N+](=O)[O-])s2)o1 | 33.7% (inactive) | 
38 | CSc1nc(-c2ccc(C)cc2)[nH]c1S(=O)(=O)c1ccccc1 | -18.4% (inactive) | 
39 | Nn1cnnc1N/N=C\c1ccc(-c2ccccc2[N+](=O)[O-])o1 | 62% (active) | 
40 | CCOC(=O)C1=C(Cc2ccc(Cl)cc2)C(=O)c2ccccc2C1=O | 66.8% (inactive) | 19.3
41 | COc1ccc(/C=C(/CC(=O)Nc2ccccc2)c2nc3ccccc3s2)cc1 | 13% (inactive) | 
42 | CC(=O)Oc1cc(O)c2c(c1)OC(c1ccc(OC(C)=O)c(OC(C)=O)c1)C(OC(C)=O)C2=O (stereo not drawn) | 8.9% (inactive) | 
43 | Cc1nonc1C1CCCN1Cc1cn[nH]c1-c1ccc2c(c1)OCO2 (stereo not drawn) | 6.8% (inactive) | 
44 | CSCCC(NC(=O)OC(C)(C)C)C(=O)NC(C(=O)NC(CC(C)C)C(N)=O)C(C)C (stereo not drawn) | 15.6% (inactive) | 
45 | Fc1ccc(N=Cc2ccc[nH]2)cc1 | -9.3% (inactive) | 
46 | CN1CCN(C(=O)CN(c2cc(C(F)(F)F)ccc2Cl)S(C)(=O)=O)CC1 | -10.8% (inactive) | 

Row | SMILES | inhibition | inhibition (measured here: average of repeat tests) [%]
47 | O=C(NCc1nnc2c(C(F)(F)F)cc(Cl)cn12)c1ccc2c(c1)OCO2 | 9% (inactive) | 
48 | COc1ccc(-c2nnc(SCC(=O)NCc3cccs3)n2C(C)C)cc1 | -14.7% (inactive) | 
49 | Cc1ccc(NC(=S)c2ccccc2)cc1 | -6.4% (inactive) | 
50 | Cc1ccc(N2C(=O)N3[C@H](c4ccc(F)cc4)[C@@H]4C(=O)N(C5CCCCC5)C(=O)[C@@H]4[C@]3(C)C2=O)cc1 | 3.5% (inactive) | 
51 | O=C(N/N=C/c1ccc([N+](=O)[O-])o1)c1cc(-c2ccc(-c3ccccc3)cc2)nc2ccccc12 | 59.1% (active) | 
52 | Cc1ccc(-c2nc(CN(C)C3CCOC3)c(C)o2)s1 (stereo not drawn) | 7.1% (inactive) | 
53 | Cc1ccc(-c2csc(C3=C(O)CN(NC(=O)c4ccc([N+](=O)[O-])cc4)C3=N)n2)cc1 | 25.8% (inactive) | 
54 | O=C(O)CSC(C(=O)Nc1ccc(Br)cc1)c1ccc(Cl)cc1 (stereo not drawn) | 9.9% (inactive) | 
55 | N=C1C(c2nc3ccccc3s2)=C(O)CN1NC(=O)c1c[nH]c2ccccc12 | 53.4% (active) | 
56 | O=S(=O)(NCC1CCCO1)c1ccc(Oc2ccccc2)cc1 (stereo not drawn) | 8.9% (inactive) | 
57 | Cc1ccc2c(c1)C1C=CCC1C(C(=O)O)N2 (stereo not drawn) | 39.2% (inactive) | 
58 | FC(F)(F)c1ccccc1Nc1nccs1 | -8.5% (inactive) | 
59 | Cc1ccc(NC(=O)CN2C(=O)S/C(=C\c3ccc(-c4cccc(C(=O)O)c4C)o3)C2=O)cc1 | 7.6% (inactive) | 
60 | Cc1ccc2c(Cl)cc(Cl)c(OCC(=O)NCc3ccco3)c2n1 | 56.6% (active) | 
61 | COc1ccc(-c2nnc(SCC(=O)NCCc3ccccc3)o2)cc1 | 2.1% (inactive) | 
62 | Cc1cccc(C(=O)O)c1NC(=O)Cc1cccc2ccccc12 | 9.3% (inactive) | 
63 | NC(=O)COC(=O)c1cc(-c2ccco2)nc2ccccc12 | 14.1% (inactive) | 
64 | COC(=O)N/N=C/c1cc(N=Nc2ccccc2)ccc1O | 23.6% (inactive) | 
65 | COc1ccc2c(Cl)c(C(=O)NN)sc2c1 | 8.1% (inactive) | 
66 | O=C(Nc1cccc(S(=O)(=O)NC2=NCCCCC2)c1)c1cc(-c2ccco2)nc2ccccc12 | 40.5% (inactive) | 
67 | Cc1cc([N+](=O)[O-])c2c(c1C)C1C=CCC1C(c1ccccn1)N2 (stereo not drawn) | 42.9% (inactive) | 
